Experimental data reported in PubChem BioAssay (EPA / NIEHS).
Calls of active or inactive are those of the source. The calls were made as follows: active = hit-call score of the fitted dose curve at least 0.9, where 1 is the maximum; inactive = score below 0.9.

Legend:
[1] = ATG_PBREM_CIS: Attagene CIS-FACTORIAL HepG2 Assay for human Phenobarbital-responsive Enhancer Module (PBREM) (AID 2282955); conditions: HepG2 PBREM cis-reporter, Attagene multiplexed transcription; actives raise or lower the signal
Summary of the method: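 HepG2 cells transiently transfected with multiple cis-regulated reporter transcription units; endogenous factor activity at the PBREM element measured as reporter mRNA 24 h after dosing, via RT-PCR and capillary electrophoresis of fluorescent fragments; bidirectional fitting versus DMSO.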

[2] = molecular target: Paired box protein Pax-6 (Homo sapiens) (UniProt P26367); experiment: ATG_Pax6_CIS: Attagene CIS-FACTORIAL HepG2 Assay for human Paired Box 6 (PAX6) (AID 2282956); conditions: HepG2 CIS-FACTORIAL PAX6 reporter transcription, RNA readout; actives raise or lower the signal
Sequence of Paired box protein Pax-6 (Homo sapiens) (P26367 whole entry, looked up): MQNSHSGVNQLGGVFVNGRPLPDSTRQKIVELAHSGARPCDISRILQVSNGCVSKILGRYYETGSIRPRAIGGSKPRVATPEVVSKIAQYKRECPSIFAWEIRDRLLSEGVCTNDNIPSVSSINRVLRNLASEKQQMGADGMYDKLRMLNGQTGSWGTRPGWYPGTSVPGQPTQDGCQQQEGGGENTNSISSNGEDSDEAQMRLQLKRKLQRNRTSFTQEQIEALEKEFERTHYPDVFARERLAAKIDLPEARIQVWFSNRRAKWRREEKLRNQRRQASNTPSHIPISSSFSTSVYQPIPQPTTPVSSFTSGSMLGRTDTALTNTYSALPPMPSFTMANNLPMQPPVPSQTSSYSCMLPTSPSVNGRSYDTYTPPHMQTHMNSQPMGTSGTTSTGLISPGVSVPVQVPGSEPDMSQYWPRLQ
Summary of the method: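 Read-out is reporter transcript level, measured by RT-PCR with fluorescent primer extension and capillary electrophoresis after 24 h dosing of transfected HepG2 cells. Activity in either direction fitted relative to DMSO control.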

[3] = ATG_PXRE_CIS: Attagene CIS-FACTORIAL HepG2 Assay for human Pregnane X Receptor Element (PXRE) (AID 2282957); conditions: HepG2 Attagene CIS-FACTORIAL PXRE reporter, mRNA; actives raise or lower the signal
Summary of the method: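 Bidirectional activity, baselined to DMSO, derived from reporter mRNA fluorescence (RT-PCR plus capillary electrophoresis) in HepG2 cells bearing cis-promoter reporter units, 24 h exposure.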

[4] = ATG_PPRE_CIS: Attagene CIS-FACTORIAL HepG2 Assay for human Peroxisome Proliferator-activated Response Element (PPRE) (AID 2282958); conditions: HepG2 PPRE cis-element reporter, Attagene transcription factor profiling; actives raise or lower the signal
Summary of the method: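 HepG2 cells transiently transfected with multiplexed cis-element reporter units measure endogenous transcription factor activity. After 24 h compound exposure, reporter mRNA is quantified by RT-PCR, 6-FAM labeling, HpaI digestion and capillary electrophoresis; bidirectional fits are made against DMSO baseline.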

[5] = ATG_RORE_CIS: Attagene CIS-FACTORIAL HepG2 Assay for human RAR-related Orphan Receptor Element (RORE) (AID 2282959); conditions: HepG2 Attagene cis-factorial RORE reporter, mRNA; actives raise or lower the signal
Summary of the method: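 HepG2 cells transiently transfected with multiple cis-element reporter transcription units, exposed to chemical for 24 h. Reporter mRNA quantified by RT-PCR, 6-FAM primer-extension labeling, HpaI digestion and capillary electrophoresis; bidirectional fit versus DMSO baseline.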

[6] = ATG_Sox_CIS: Attagene CIS-FACTORIAL HepG2 Assay for human SRY-box transcription factor (SOX) (AID 2282960); conditions: HepG2 Attagene cis-factorial SOX reporter, mRNA; actives raise or lower the signal
Summary of the method: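 HepG2 cells transiently transfected with cis-element-driven multiple reporter transcription units, dosed 24 h; reporter mRNA measured by RT-PCR, FAM labelling, HpaI digestion and capillary electrophoresis. Bidirectional fit versus DMSO baseline.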

[7] = molecular target: Transcription factor Sp1 (Homo sapiens) (UniProt P08047); experiment: ATG_Sp1_CIS: Attagene CIS-FACTORIAL HepG2 Assay for human Specificity Protein 1 (Sp1) (AID 2282961); conditions: HepG2 Sp1 cis-reporter transcription, actives raise or lower the signal
Sequence of Transcription factor Sp1 (Homo sapiens) (P08047 whole entry, looked up): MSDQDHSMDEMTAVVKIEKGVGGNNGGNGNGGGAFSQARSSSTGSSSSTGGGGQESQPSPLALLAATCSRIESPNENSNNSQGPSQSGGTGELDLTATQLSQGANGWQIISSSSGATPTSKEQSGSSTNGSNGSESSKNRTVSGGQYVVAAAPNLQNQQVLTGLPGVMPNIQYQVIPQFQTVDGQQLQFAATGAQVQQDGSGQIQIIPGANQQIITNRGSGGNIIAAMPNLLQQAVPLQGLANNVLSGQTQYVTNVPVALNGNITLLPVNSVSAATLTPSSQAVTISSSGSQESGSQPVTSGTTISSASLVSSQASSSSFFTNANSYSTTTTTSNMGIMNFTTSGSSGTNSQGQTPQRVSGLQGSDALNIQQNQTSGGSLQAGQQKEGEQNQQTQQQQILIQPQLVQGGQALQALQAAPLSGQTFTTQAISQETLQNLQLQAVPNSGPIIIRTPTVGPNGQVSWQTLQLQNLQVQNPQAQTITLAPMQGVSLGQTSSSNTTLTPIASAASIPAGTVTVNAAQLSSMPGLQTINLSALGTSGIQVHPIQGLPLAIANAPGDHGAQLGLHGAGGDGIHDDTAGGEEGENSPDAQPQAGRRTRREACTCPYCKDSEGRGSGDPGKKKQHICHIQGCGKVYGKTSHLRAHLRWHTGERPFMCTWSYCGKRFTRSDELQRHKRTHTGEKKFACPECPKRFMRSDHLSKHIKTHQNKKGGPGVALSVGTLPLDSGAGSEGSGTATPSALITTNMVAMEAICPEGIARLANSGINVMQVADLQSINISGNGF
Summary of the method: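 HepG2 cells transiently transfected with multiple reporter transcription units driven by cis-regulatory elements; Sp1-responsive reporter mRNA measured 24 h after dosing by RT-PCR and capillary electrophoresis fluorescence, fitted bidirectionally against DMSO baseline.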

[8] = ATG_SREBP_CIS: Attagene CIS-FACTORIAL HepG2 Assay for human Sterol Regulatory Element Binding (SREBP) (AID 2282962); conditions: HepG2 Attagene cis-factorial SREBP reporter, mRNA; actives raise or lower the signal
Summary of the method: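 Endogenous SREBP activity read as cis-element-driven reporter transcript in transiently transfected HepG2, 24 h post-dosing; quantified via RT-PCR plus capillary electrophoresis of fluorescent fragments. Gain or loss of signal fitted relative to DMSO baseline.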

[9] = molecular target: Signal transducer and activator of transcription 3 (Homo sapiens) (UniProt P40763); experiment: ATG_STAT3_CIS: Attagene CIS-FACTORIAL HepG2 Assay for human Signal Transducer and Activator of Transcription 3 (STAT3) (AID 2282963); conditions: HepG2, Attagene cis-factorial STAT3 reporter transcription; actives raise or lower the signal
Sequence of Signal transducer and activator of transcription 3 (Homo sapiens) (P40763 whole entry, looked up): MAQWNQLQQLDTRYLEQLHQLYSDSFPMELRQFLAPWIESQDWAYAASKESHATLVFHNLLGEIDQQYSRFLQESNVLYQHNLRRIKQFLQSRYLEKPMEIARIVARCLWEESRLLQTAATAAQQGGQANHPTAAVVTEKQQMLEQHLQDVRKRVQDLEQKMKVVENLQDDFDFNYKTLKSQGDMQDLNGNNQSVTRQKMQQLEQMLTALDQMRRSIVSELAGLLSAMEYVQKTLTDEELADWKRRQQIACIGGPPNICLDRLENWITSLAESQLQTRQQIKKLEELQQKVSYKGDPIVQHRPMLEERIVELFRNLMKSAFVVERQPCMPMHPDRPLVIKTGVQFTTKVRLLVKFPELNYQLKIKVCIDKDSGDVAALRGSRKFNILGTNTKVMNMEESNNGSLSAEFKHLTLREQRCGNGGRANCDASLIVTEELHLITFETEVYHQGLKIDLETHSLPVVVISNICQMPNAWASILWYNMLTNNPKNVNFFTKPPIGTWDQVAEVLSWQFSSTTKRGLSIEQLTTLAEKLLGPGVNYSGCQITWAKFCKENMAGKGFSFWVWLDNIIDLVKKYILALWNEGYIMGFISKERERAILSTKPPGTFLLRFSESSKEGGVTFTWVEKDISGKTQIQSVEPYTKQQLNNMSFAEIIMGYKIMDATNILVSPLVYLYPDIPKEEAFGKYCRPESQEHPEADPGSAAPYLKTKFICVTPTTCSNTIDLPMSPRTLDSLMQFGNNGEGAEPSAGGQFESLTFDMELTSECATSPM
Summary of the method: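 Uses human liver HepG2 transiently carrying cis-regulated reporter transcription units. Following 24 h dosing, reporter mRNA induction was detected by RT-PCR and capillary electrophoresis, analysed bidirectionally versus DMSO.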

[10] = ATG_TA_CIS: Attagene CIS-FACTORIAL HepG2 Assay for human TA Basal Promoter (AID 2282964); conditions: HepG2 Attagene CIS-factorial TA basal promoter reporter; actives raise or lower the signal
Summary of the method: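 Fluorescence from labelled RT-PCR reporter fragments, separated by capillary electrophoresis, gives the signal. Cells: HepG2 transiently carrying multiple reporter units, 24 h chemical dosing. Gain or loss relative to DMSO.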

Brc1ccccn1
outcome [1]: inactive
outcome [2]: inactive
outcome [3]: inactive
outcome [4]: inactive
outcome [5]: inactive
outcome [6]: inactive
outcome [7]: inactive
outcome [8]: inactive
outcome [9]: inactive
outcome [10]: inactive

CN1CN(C)CN(C)C1
outcome [1]: inactive
outcome [2]: inactive
AC50 [3]: 49.5 µM (active)
outcome [4]: inactive
outcome [5]: inactive
outcome [7]: inactive
outcome [8]: inactive
outcome [9]: inactive

O=C1C=CC(=O)N1c1ccc(Cc2ccc(N3C(=O)C=CC3=O)cc2)cc1
outcome [1]: inactive
AC50 [2]: 33.4 µM (active)
AC50 [3]: 26.7 µM (active)
AC50 [4]: 57.2 µM (active)
outcome [5]: inactive
AC50 [7]: 48.4 µM (active)
outcome [8]: inactive
outcome [9]: inactive
outcome [10]: inactive

Cc1ccc(O)c(-n2nc3ccccc3n2)c1
outcome [1]: inactive
outcome [2]: inactive
AC50 [3]: 12.2 µM (active)
AC50 [4]: 13.5 µM (active)
outcome [5]: inactive
outcome [7]: inactive
outcome [8]: inactive
outcome [9]: inactive

CCCCOC(=O)[C@H](C)O
outcome [1]: inactive
outcome [2]: inactive
outcome [3]: inactive
outcome [4]: inactive
outcome [5]: inactive
outcome [7]: inactive
outcome [8]: inactive
outcome [9]: inactive
outcome [10]: inactive

O=C(O)C(F)(F)C(F)(F)C(F)(F)OC(F)(F)F
outcome [1]: inactive
outcome [2]: inactive
outcome [3]: inactive
outcome [4]: inactive
outcome [5]: inactive
outcome [6]: inactive
outcome [7]: inactive
outcome [8]: inactive
outcome [9]: inactive
outcome [10]: inactive

O=C1C=CC(=O)N1c1ccccc1
outcome [1]: inactive
outcome [2]: inactive
outcome [3]: inactive
outcome [4]: inactive
outcome [5]: inactive
outcome [7]: inactive
outcome [8]: inactive
outcome [9]: inactive
outcome [10]: inactive

O=c1cccc[nH]1
outcome [1]: inactive
outcome [2]: inactive
outcome [3]: inactive
outcome [4]: inactive
outcome [5]: inactive
outcome [7]: inactive
outcome [8]: inactive
outcome [9]: inactive
outcome [10]: inactive

Cc1ccc(S(=O)(=O)C(I)I)cc1
outcome [1]: inactive
AC50 [2]: 14.9 µM (active)
AC50 [3]: 8.89 µM (active)
AC50 [4]: 62.5 µM (active)
outcome [5]: inactive
AC50 [7]: 9.07 µM (active)
AC50 [8]: 4.34 µM (active)
AC50 [9]: 7.8 µM (active)
outcome [10]: inactive

CC(C)CC=C(C=O)c1ccccc1
outcome [1]: inactive
outcome [2]: inactive
AC50 [3]: 0.956 µM (active)
outcome [4]: inactive
outcome [5]: inactive
outcome [7]: inactive
outcome [8]: inactive
outcome [9]: inactive
outcome [10]: inactive

O=S(=O)(O)c1ccc(Cl)cc1
outcome [1]: inactive
outcome [2]: inactive
outcome [3]: inactive
outcome [4]: inactive
outcome [5]: inactive
outcome [7]: inactive
outcome [8]: inactive
outcome [9]: inactive

CC1=CCC2C(=O)OC(=O)C2C1 (stereo unspecified)
outcome [1]: inactive
outcome [2]: inactive
outcome [3]: inactive
outcome [4]: inactive
outcome [5]: inactive
outcome [7]: inactive
outcome [8]: inactive
outcome [9]: inactive
outcome [10]: inactive

OCC(F)(F)C(F)(F)C(F)(F)C(F)(F)C(F)(F)C(F)(F)CO
outcome [1]: inactive
outcome [2]: inactive
AC50 [3]: 70.6 µM (active)
outcome [4]: inactive
outcome [5]: inactive
outcome [7]: inactive
outcome [8]: inactive
outcome [9]: inactive

NCC(F)(F)C(F)(F)C(F)(F)C(F)(F)C(F)(F)C(F)(F)C(F)(F)C(F)(F)F
outcome [1]: inactive
outcome [2]: inactive
outcome [3]: inactive
outcome [4]: inactive
outcome [5]: inactive
outcome [7]: inactive
outcome [8]: inactive
outcome [9]: inactive
outcome [10]: inactive

O=C=Nc1cccc2c(N=C=O)cccc12
outcome [1]: inactive
outcome [2]: inactive
AC50 [3]: 1.82 µM (active)
outcome [4]: inactive
outcome [5]: inactive
outcome [6]: inactive
outcome [7]: inactive
outcome [8]: inactive
outcome [9]: inactive
outcome [10]: inactive

C=C(C)CCCC
outcome [1]: inactive
outcome [2]: inactive
outcome [3]: inactive
outcome [4]: inactive
outcome [5]: inactive
outcome [7]: inactive
outcome [8]: inactive
outcome [9]: inactive
outcome [10]: inactive

CN(N=O)C(=O)N[C@@H]1[C@@H](O)[C@H](O)[C@@H](CO)O[C@@H]1O
outcome [1]: inactive
outcome [2]: inactive
outcome [3]: inactive
outcome [4]: inactive
outcome [5]: inactive
outcome [7]: inactive
outcome [8]: inactive
outcome [9]: inactive
outcome [10]: inactive

CC(C)OC(=O)COc1ccc(Cl)cc1Cl
outcome [1]: inactive
outcome [2]: inactive
AC50 [3]: 68.8 µM (active)
outcome [4]: inactive
outcome [5]: inactive
outcome [7]: inactive
outcome [8]: inactive
outcome [9]: inactive
outcome [10]: inactive

CCc1cc(Cc2cc(CC)c(N)c(CC)c2)cc(CC)c1N
outcome [1]: inactive
AC50 [2]: 33.4 µM (active)
AC50 [3]: 1.1 µM (active)
outcome [4]: inactive
outcome [5]: inactive
outcome [7]: inactive
AC50 [8]: 3.95 µM (active)
outcome [9]: inactive

CN(C(=O)C(F)(F)C(F)(F)C(F)(F)F)[Si](C)(C)C
outcome [1]: inactive
outcome [2]: inactive
outcome [3]: inactive
outcome [4]: inactive
outcome [5]: inactive
outcome [7]: inactive
outcome [8]: inactive
outcome [9]: inactive
outcome [10]: inactive

CCc1cccc(C)c1N(C(=O)C(=O)O)C(C)COC (stereo unspecified)
outcome [1]: inactive
outcome [2]: inactive
outcome [3]: inactive
outcome [4]: inactive
outcome [5]: inactive
outcome [7]: inactive
outcome [8]: inactive
outcome [9]: inactive
outcome [10]: inactive

O=C(F)C1(F)C(F)(F)C(F)(F)C(F)(F)C(F)(F)C1(F)F
outcome [1]: inactive
outcome [2]: inactive
outcome [3]: inactive
outcome [4]: inactive
outcome [5]: inactive
outcome [7]: inactive
outcome [8]: inactive
outcome [9]: inactive
outcome [10]: inactive

O=S(=O)(O)CCC(F)(F)C(F)(F)C(F)(F)C(F)(F)C(F)(F)C(F)(F)C(F)(F)C(F)(F)F
outcome [1]: inactive
outcome [2]: inactive
outcome [3]: inactive
outcome [4]: inactive
outcome [5]: inactive
outcome [7]: inactive
outcome [8]: inactive
outcome [9]: inactive
outcome [10]: inactive

O=C1OC(=O)c2ccc3c4c(ccc1c24)C(=O)OC3=O
outcome [1]: inactive
outcome [2]: inactive
outcome [3]: inactive
outcome [4]: inactive
outcome [5]: inactive
outcome [7]: inactive
outcome [8]: inactive
outcome [9]: inactive

Cc1ccc([N+](=O)[O-])c(C)c1
outcome [1]: inactive
outcome [2]: inactive
outcome [3]: inactive
outcome [4]: inactive
outcome [5]: inactive
outcome [7]: inactive
outcome [8]: inactive
outcome [9]: inactive
outcome [10]: inactive

O=C(Cl)C(F)(F)C(F)(F)C(F)(F)C(F)(F)C(F)(F)C(F)(F)F
outcome [1]: inactive
outcome [2]: inactive
outcome [3]: inactive
AC50 [4]: 60.3 µM (active)
outcome [5]: inactive
outcome [7]: inactive
outcome [8]: inactive
outcome [9]: inactive
outcome [10]: inactive
